From PubChem BioAssay (EPA / NIEHS) come the findings set out here.

Inconclusive results are not listed. Active and inactive are the calls of the source. How the source made its calls, unless noted: active means hit-call score of the fitted dose curve at least 0.9, where 1 is the maximum; inactive means score below 0.9.

The test system of assay [1] is Brachyury (BRA) Protein Expression, Deisenroth Lab, TBXT (gene 6862). The assay is described as follows: CCTE_Deisenroth_DEVTOX-GLR_legacy_Bra: (Legacy) CCTE's DevTox GLR-Endo Assay Evaluation of Brachyury (BRA) Protein Expression, Deisenroth Lab (AID 2284329). Put shortly: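 Human pluripotent RUES2-GLR line was exposed twice during 48 h differentiation to a 10-point series, 1 nM - 200 uM. Fraction of Bra-positive cells was scored by imaging against pluripotent baseline and fitted after 0.2% DMSO subtraction.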

Assay [2] can be described thus: CCTE_Deisenroth_DEVTOX-GLR_legacy_CellCount: (Legacy) Viability Assessment in CCTE's DevTox GLR-Endo Assay, Deisenroth Lab (AID 2284331). The following applies: actives raise or lower the signal. The method in brief: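 RUES2-GLR human pluripotent cells were seeded 24 h, then differentiated 48 h with two compound doses at 24 h intervals (10-point, 1 nM - 200 uM). Fixed nuclei were imaged and counted; bidirectional fitting versus 0.2% DMSO.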

The subject of assay [3] is SRY-box transcription factor 17 (SOX17) Protein Expression, Deisenroth Lab, SOX17 (gene 64321). The assay can be described thus: CCTE_Deisenroth_DEVTOX-GLR_legacy_Sox17: (Legacy) CCTE's DevTox GLR-Endo Assay Evaluation of SRY-box transcription factor 17 (SOX17) Protein Expression, Deisenroth Lab (AID 2284341). The following applies: actives raise or lower the signal. The method in brief:
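Percent SOX17-positive cells, scored by high-content imaging as mean intensity exceeding pluripotent-control median by 5x BMAD, divided by cell count. Human RUES2-GLR endoderm differentiation, 48 h, two exposures 24 h apart, 1 nM–200 uM; DMSO-referenced bidirectional fitting.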

Assay [4] concerns SRY-box transcription factor 2 (SOX2) Protein Expression, Deisenroth Lab, SOX2 (gene 6657). The assay can be described thus: CCTE_Deisenroth_DEVTOX-GLR_legacy_Sox2: (Legacy) CCTE's DevTox GLR-Endo Assay Evaluation of SRY-box transcription factor 2 (SOX2) Protein Expression, Deisenroth Lab (AID 2284346). Put shortly:
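hPSC RUES2-GLR, 384-well; 24 h seed → 48 h endoderm differentiation, 2 doses q24h, 1 nM–200 uM. Fix, nuclear dye, 5 fields/well. Sox2+ cells/cell count; cell positive if >5x BMAD over endoderm ctrl; gain direction vs DMSO.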

The test system of assay [5] is SRY-box transcription factor 17 (SOX17) Protein Expression, Deisenroth Lab, SOX17 (gene 64321). The assay can be described thus: CCTE_Deisenroth_DEVTOX-GLR_Endo_SOX17: CCTE's DevTox GLR-Endo Assay Evaluation of SRY-box transcription factor 17 (SOX17) Protein Expression, Deisenroth Lab (AID 2284413). The method in brief: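 Seed RUES2-GLR cells 24 h; start endoderm differentiation; dose at 0 and 24 h (1 nM - 200 uM, 10 points); fix at 48 h, stain nuclei, image 5 fields/well; compute SOX17+/total cells vs 0.2% DMSO.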

Assay [6] has as its system Brachyury (BRA) Protein Expression, TBXT (gene 6862). The assay is described as follows: CCTE_Deisenroth_DEVTOX-GLR_Endo_BRA: CCTE's DevTox GLR-Endo Assay Evaluation of Brachyury (BRA) Protein Expression, Deisenroth Lab (AID 2284417). Put shortly: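 Endpoint is the fraction of BRA reporter-positive cells over total nuclei, corrected by subtracting the 0.2% DMSO value. Chemicals (1 nM - 200 uM, 10 points) were dosed twice during 48 h differentiation of RUES2-GLR cells, read by imaging.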

A short description of assay [7]: CCTE_Deisenroth_DEVTOX-GLR_Endo_CellCount: Viability Assessment in CCTE's DevTox GLR-Endo Assay, Deisenroth Lab (AID 2284420). The method in brief:
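Measured 48 h after dosing: fluorescent nuclei counted by imaging in human RUES2-GLR cells under defined differentiation media, tested at 1 nM - 200 uM. Values are percent cell-count change relative to 0.2% DMSO.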

Assay [8] has as its system SRY-box transcription factor 17 (SOX17) Protein Expression, Deisenroth Lab, SOX17 (gene 64321). The assay is described as follows: CCTE_Deisenroth_DEVTOX-GLR_Pluri_SOX17: CCTE's DevTox GLR-Pluri Assay Evaluation of SRY-box transcription factor 17 (SOX17) Protein Expression, Deisenroth Lab (AID 2284427; active means hit-call score of the fitted dose curve at least 0.9, where 1 is the maximum). Put shortly: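 Using an inducible fluorescent SOX17 reporter in human pluripotent RUES2-GLR cells, compounds (1 nM - 200 uM) were given twice over 48 h differentiation. Percent SOX17+ cells minus DMSO control came from high-content image analysis.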

Assay [9] relates to SRY-box transcription factor 2 (SOX2) Protein Expression, Deisenroth Lab, SOX2 (gene 6657). The assay is described as follows: CCTE_Deisenroth_DEVTOX-GLR_Pluri_SOX2: CCTE's DevTox GLR-Pluri Assay Evaluation of SRY-box transcription factor 2 (SOX2) Protein Expression, Deisenroth Lab (AID 2284428). The method in brief:
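Percent SOX2+ RUES2-GLR cells, determined by fluorescence microscopy after 48 h and two 24-h-interval chemical exposures spanning 1 nM–200 uM, served as the endpoint. Values are expressed relative to 0.2% DMSO; total cell counts assessed viability.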

Assay [10] relates to Brachyury (BRA) Protein Expression, Deisenroth Lab, TBXT (gene 6862). The assay is described as follows: CCTE_Deisenroth_DEVTOX-GLR_Pluri_BRA: CCTE's DevTox GLR-Pluri Assay Evaluation of Brachyury (BRA) Protein Expression, Deisenroth Lab (AID 2284429; active means hit-call score of the fitted dose curve at least 0.9, where 1 is the maximum). The method in brief:
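An inducible fluorescent BRA reporter in RUES2-GLR cells tracks mesoderm differentiation. Compounds (10 concentrations, 1 nM - 200 uM) are dosed twice within a 48-h differentiation. The endpoint subtracts the 0.2% DMSO control from percent BRA+ cells.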

A short description of assay [11]: CCTE_Deisenroth_DEVTOX-GLR_Pluri_CellCount: Viability Assessment in CCTE's DevTox GLR-Pluri Assay Evaluation of Total Cell Counts, Deisenroth Lab (AID 2284430). The method in brief: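 RUES2-GLR human pluripotent cells, seeded 24 h, then differentiated 48 h with two chemical exposures 24 h apart; 10-point series 1 nM - 200 uM. Fixed, nuclear-stained, imaged (5 fields/well); nuclei count as % change vs 0.2% DMSO.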

In the case of `Nc1cccc2c1C(=O)N(C1CCC(=O)NC1=O)C2=O` (stereo unspecified), the compound was classed as inactive in assay [1], in assay [8] and in assay [11]. In addition, the AC50 is 272 nM (active) in assay [2]; 67 nM (active) in [3]; 155000 nM (active) in [4]; 58.7 nM (active) in [5]; 29500 nM (active) in assay [6]; 281 nM (active) in assay [7]. For the same compound, the AC50 in [9] was 1040 nM (active); in [10], 25100 nM (active).

One may read the AC50 as the concentration at which the activity in the assay is half-maximal.
